Source: PubChem
TRPML1 ag = activates the human TRPML1 channel | 410,000 tested, 0.12% active | Q9GZU1 | AID 624414 | activation, % (no concentration beside the values) | TRPML1-expressing cells, Ca2+ dye fluorescence, FDSS; in the data active = activation above about 50%; inconclusive = mostly about 30% to 49%; also: 0% is about no effect
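In this qHTS format, compounds were pin-transferred onto Ca8-dye-loaded TRPML1-DL cells induced with Tet overnight, and intracellular Ca2+ fluorescence was recorded kinetically for 110 s after a 10 s baseline. A subsequent 4uM final 54-4 (EC80) addition followed by a second 110 s read served as the antagonist phase.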
TRHR ag = TRH receptor (human) agonism; P34981; 360,000 tested, 0.18% active; activation, % at 2 µM; TRHR cells, calcium flux fluo-8, FDSS agonist mode; AID 493084; in the data active = activation above about 30%; also: 0% is about no effect
Target sequence (P34981 whole entry, looked up): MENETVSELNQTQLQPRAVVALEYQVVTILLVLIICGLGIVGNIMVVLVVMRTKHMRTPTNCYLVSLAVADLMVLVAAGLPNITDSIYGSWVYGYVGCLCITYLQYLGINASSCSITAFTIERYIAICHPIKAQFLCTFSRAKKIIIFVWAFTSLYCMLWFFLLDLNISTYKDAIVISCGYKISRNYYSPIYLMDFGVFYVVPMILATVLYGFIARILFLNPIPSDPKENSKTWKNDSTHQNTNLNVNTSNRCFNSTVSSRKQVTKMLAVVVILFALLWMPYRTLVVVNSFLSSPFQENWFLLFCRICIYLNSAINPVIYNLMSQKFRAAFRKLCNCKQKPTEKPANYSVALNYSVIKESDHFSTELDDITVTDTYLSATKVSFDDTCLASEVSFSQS
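Agonist-mode FDSS calcium read (Ex 480/Em 530, 1 s cycles) in 1536-well TRHR cells with fluo-8 dye, after 10-cycle baseline and 23 nL compound addition; TRH at EC20 (10 nM final) added afterwards for the enhancer phase.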
TRHR enhancer = TRH receptor (human) allosteric enhancement. TRHR cells, fluo-8 calcium fluorescence, EC20 TRH enhancement. enhancement, % at 2 µM. P34981. AID 493056. 360,000 tested, 0.66% active; in the data active = enhancement above about 30%; also: 0% is about no effect
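Enhancer read-out: after compound pinning and an initial kinetic agonist-mode read, an EC20 of TRH (10 nM final) was injected and fluo-8 calcium signal (Ex 480/Em 530) followed at 1 s/cycle for 100 cycles in TRHR-expressing cells.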
PTHR1 ag = PTHR1 (human) receptor agonism; HEK293 GP2 PTHR1 cells, GloSensor cAMP luminescence, 1 h; AID 743266; Q03431; 410,000 tested, 0.075% active; Potency, µM (top dose mostly 115 µM), without a hit: at the highest dose activation, usual class: activators; also: potency is read from the fitted curve at half-maximal effect; nearly all actives have a fitted effect of over 55% in size
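HEK-293-derived GP2 cells expressing PTHR1 and a GloSensor cAMP reporter, 3,000/well, plated overnight, given luciferin plus IBMX (each 0.5 mM as added) for 1 h at 37 °C, then compound for 1 h at 37 °C. Luminescence was read after 15 min at room temperature.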
TRPML1 inh = blocks the human TRPML1 channel | activity change, negative = inhibition, % (concentration not given with the values) | TRPML1-inducible cells, Ca2+ dye fluorescence, FDSS; hits give low values; inhibition of EC80 agonist-evoked calcium signal | AID 624415 | 390,000 tested, 0.02% active | Q9GZU1; in the data active = activity change below about -50%; inconclusive = between about -30% and that limit;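 also: stimulus is agonist 54-4 at its EC80 concentration; % is scaled to controls: 0 for no effect and ±100 for the full control effect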
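Calcium fluorescence in TRPML1-DL cells induced overnight with Tet: a 110 s read after compound pin addition, then a 110 s antagonist read after challenge with 54-4 at 4 uM final (EC80).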
HEK293 tox = cytotoxicity counter-screen for GLP-1 receptor inverse agonists; Potency, µM (highest dose often 38.3 µM), without a hit: at the top dose activity change, negative = inhibition, hits mostly inhibitors; HEK293 cAMP-luciferase reporter cells, luminescence, 24 h; AID 624418; 410,000 tested, 0.13% active;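 also: loss of luciferase light is scored as toxicity; potency is read from the fitted curve at half-maximal effect; % is scaled to controls: 0 for no effect and ±100 for the full control effect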
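Here, cytotoxicity is scored as loss of luminescence. The MLSMR collection was tested on cells seeded in medium containing 10% Nu serum, with a 24 hr compound exposure preceded by 12 hours of culture.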
* = called active by the depositor; i = inactive; ? = inconclusive; / = no result given; [ ] = remark or other dose. Compounds with a hit are over-represented: about 0.93% of the library has one in this group of screens. Unless noted, calls follow the shape of the dose curve; as a rule, active = well fitted curve in the direction sought with a large enough effect; inconclusive = small, poorly fitted or top-dose-only effect, or another doubt; inactive = no such curve, though single readings can be large; an effect the other way counts as inactive or inconclusive.

SMILES | TRPML1 ag | TRHR ag | TRHR enhancer | PTHR1 ag | TRPML1 inh | HEK293 tox
CCOC(=O)C1CCN(S(=O)(=O)c2ccc3[nH]c(=O)oc3c2)CC1 | 0 | 0 | 20 | -1% | -11 | 4%
COc1cc(F)c(S(=O)(=O)N2CCN(S(=O)(=O)c3ccc4c(c3)OCCO4)CC2)c(F)c1 | / | 2 | 2 | / | / | /
C=C[C@@H]1c2cc(C)ccc2N(S(=O)(=O)c2ccc(C)cc2)[C@H](c2ccc(C(=O)OC)cc2)C1(C#N)C#N | -1 | / | / | / | / | /
Cc1ccc(-n2ncc3c2CC(C)(C)CC3NC(=O)CCN2CCCO2)cc1 (centres undefined) | 0 | 1 | -4 | i | -13 | -5%
Cc1ccc(-c2noc(CSc3nnc(Cc4cccs4)n3-c3ccccc3)n2)cc1 | 1 | 1 | 3 | -76% | 0 | -9%
CC1(C)NC(=O)N(CC(O)CN2C(=O)CCC2=O)C1=O (centres undefined) | -1 | 0 | -3 | -5%[57.5 µM] | 8 | 2%
Cc1cccc(NC(=S)N(CCN2CCOCC2)Cc2cc3cc4c(cc3[nH]c2=O)OCCO4)c1 | 2 | -1 | 34* | i | -4 | 0%
O=C(NCCN1CCOCC1)C1(C(F)(F)F)C/C(=C/CCO)CCCO1 (centres undefined) | 1 | / | / | / | 16 | /
CC(C)[C@H](NC(=O)N1CC(=O)Nc2ccccc21)C(=O)N[C@@H](C(=O)O)c1ccccc1 | 0 | 0 | -3 | -24% | -11 | 2%
Cc1ccc(C(C)C)c(OCC(=O)NCC2(N3CCOCC3)CCCCC2)c1 | 76* | 1 | 16 | -8% | -20 | 2%
C=CCn1c(SCC#N)nc2ccc(Cl)cc2c1=O | -1 | / | / | / | / | /
Cc1ccc(N2CCN(S(=O)(=O)c3ccc(F)c(C)c3)CC2)c(C)c1 | 50* | 1 | 2 | -7% | -20 | 36%
Cc1noc(C)c1-c1nc(CSc2ccccc2)no1 | 2 | 0 | 3 | i | -4 | 6%
C=CCN1CC(C(=O)N2CCC(Cc3ccc(Cl)cc3)(C(=O)OCC)CC2)CC1=O (centres undefined) | 1 | 0 | 30* | -1% | 19 | ?
O=[N+]([O-])c1ccc(N/N=C/c2c[nH]c3ccccc23)cc1 | ? | 32* | -3 | -13% | -9 | ?
CN(C)Cc1ccccc1Sc1ccc(O)cc1O | 0 | 0 | 30* | i | -2 | -2%
CCOc1ccc(-c2nc(C#N)c(NC3CC3)o2)cc1 | 1 | 0 | 32* | i | 6 | -3%
O=S(=O)(c1nccs1)N1CCN(c2nc(-c3cccs3)nc3ccccc23)CC1 | 1 | / | / | / | / | /
CCC1=C[C@@H]2CN(C1)Cc1c([nH]c3ccccc13)[C@@](C(=O)OC)(c1cc3c(cc1OC)N(C)[C@H]1[C@@](O)(C(=O)OC)[C@H](OC(C)=O)[C@]4(CC)C=CCN5CC[C@]31[C@@H]54)C2 | -1 | / | / | / | / | /
Cc1cc2c(s1)c1cnn(Cc3ccc(F)c(F)c3)c(=O)c1n2C | / | 0 | 1 | / | / | /
CCOc1ccc(C(=O)Nc2cc(S(=O)(=O)Nc3ccccc3Cl)ccc2N2CCOCC2)cc1 | 0 | -1 | 40* | -1% | -15 | -16%
CN(C)/C=N/c1nc2nccc(-c3ccccn3)n2n1 | -1 | 0 | 34* | -21% | -3 | -3%[7.66 µM]
Cn1c(SCC(=O)NCc2ccco2)nnc1-c1ccc(NC(=O)c2ccccc2)cc1 | 0 | / | / | / | / | /
Cc1ccc(S(=O)(=O)Nc2cc(C(F)(F)F)ccc2N2CCOCC2)c(C)c1 | 64* | 1 | 3 | -71% | 1 | -3%
O=C(O)c1ccccc1-c1ccc(/C=c2\sc3nc4cc(Br)cnc4n3c2=O)o1 | 16 | 4 | 1 | i | -2 | 3%
COc1ccc(-c2ncn(CCC#N)c2[N+](=O)[O-])cc1 | 0 | -1 | 33* | i | 12 | -10%
CC(C)N1CN=C(Nc2nc3ccccc3o2)NC1 | -1 | 0 | 31* | -1% | -3 | 2%
N#Cc1nc(Nc2cccc(Br)c2)nc(NC2CCCC2)n1 | / | -1 | -4 | / | / | /
CCOc1ccc(C(=O)Nc2cccc(-c3nc4cc(Cl)cc(Cl)c4o3)c2)cc1 | -1 | 0 | 35* | i | 8 | 1%
